Measured values as given in PubChem BioAssay AID372 (MTDP, 2006).
In all, about 100,000 compounds went through this assay and about 770 (0.77%) were called active. Rule as the data show it: active = inhibition above about 50%; inactive = the rest. The full list was thinned out, with actives kept by preference.

Molecular target: Gag-Pol polyprotein (Human immunodeficiency virus type 1 group M subtype B (isolate HXB2)) (UniProt P04585)
Test: RNase H inhibition, HIV 1 Gag Pol polyprotein, FRET biochemical assay, screening (AID 372)
Details: HIV-1 RT RNase H, FRET RNA/DNA substrate fluorescence; at 10 µM; stronger effect = higher value

Row | Compound | inhibition
1 | Cc1cccc(-c2nc3cc(NC(=O)Cc4ccccc4)ccc3o2)c1 | 12% (inactive)
2 | CSc1ccc(S(=O)(=O)N(CC(=O)NC2CCCCC2)c2ccc(C)cc2)cc1 | 13% (inactive)
3 | Cc1ccc(-n2nc3ccc(NC(=O)/C=C\c4cccc([N+](=O)[O-])c4)cc3n2)cc1 | 59% (active)
4 | COc1cc(C2C(C(=O)Nc3cccc(C)n3)=C(C)NC3=C2C(=O)CC(C)(C)C3)cc(OC)c1OC (configuration not stated) | 7% (inactive)
5 | CCOC(=O)c1c(N)n(CCOC)c2nc3ccccc3nc12 | 0% (inactive)
6 | Cc1ccccc1N1C(=O)/C(=C\c2cn(CC(=O)Nc3ccccc3)c3ccccc23)C(=O)NC1=S | 26% (inactive)
7 | COc1cccc(OCCn2cc(C=C3C(=O)NC(=S)NC3=O)c3ccccc32)c1 | 57% (active)
8 | COc1cc(C(=O)NCc2ccc(C(=O)O)cc2)cc(OC)c1OC | 7% (inactive)
9 | CCOP(=O)(CN1CCN(CP(=O)(OCC)OCC)CC1)OCC | 2% (inactive)
10 | COc1ccc(-c2n[nH]c(=S)n2N=C/C(Br)=C/c2ccccc2)cc1 | 21% (inactive)
11 | CCOc1ccc(C(=O)NC(=S)Nc2ccc3oc(-c4ccc(C)cc4)nc3c2)cc1Cl | 10% (inactive)
12 | O=C(/C=C\c1ccc([N+](=O)[O-])cc1)Nc1ccc(N2CCOCC2)cc1 | 7% (inactive)
13 | Cc1ccc(-c2n[nH]c(=S)n2/N=C/c2cc(Br)ccc2O)cc1 | 15% (inactive)
14 | O=c1c(C=NCC2CCCO2)c(C(F)(F)F)[nH]n1-c1nc2ccccc2s1 (configuration not stated) | 0% (inactive)
15 | Cc1nnc(N/N=C/c2ccc(C(=O)O)cc2)[nH]c1=O | 10% (inactive)
16 | NN1C(=O)c2ccc3c4c(ccc(c24)C1=O)CC3 | 0% (inactive)
17 | O=C(NC(=S)Nc1ccc(Cl)c(-c2nc3cc(Cl)ccc3o2)c1)c1ccc(F)cc1 | 53% (active)
18 | Cc1ccc2oc(-c3ccc(NC(=O)c4ccc5ccccc5c4)cc3)nc2c1 | 52% (active)
19 | CC1=NNC(=O)/C1=C\c1cn(-c2ccccc2)nc1-c1ccc(Br)cc1 | 14% (inactive)
20 | S=C(NCCC(c1ccccc1)c1ccccc1)Nc1ccc(Cl)cc1Cl | 12% (inactive)
21 | CCc1c(C)sc(NC(=O)c2cccc(Br)c2)c1C(=O)OC | 16% (inactive)
22 | Nc1cccc(-c2cc(C(=O)O)c3ccccc3n2)c1 | 0% (inactive)
23 | CN(c1ccc(C(=O)Nc2cc(Cl)cc(Cl)c2)cc1)S(=O)(=O)c1ccccc1 | 8% (inactive)
24 | O=C(NCc1ccco1)c1ccc(Cl)cc1 | 0% (inactive)
25 | Cc1cc2nn(-c3ccc(Cl)cc3)nc2cc1NC(=O)c1ccccc1C | 36% (inactive)
26 | CCOC(=O)C1=C(C)NC(C)=C(C(=O)OC)C1c1ccc([N+](=O)[O-])cc1 (configuration not stated) | 16% (inactive)

Row | Compound | inhibition
27 | COc1cc(/C=C/c2nc3ccccc3c(=O)n2-c2ccccc2[N+](=O)[O-])ccc1O | 35% (inactive)
28 | COc1ccccc1CC(=O)Nc1cccc(F)c1 | 0% (inactive)
29 | Cc1ccc(-c2nc3cc(NC(=O)c4ccc([N+](=O)[O-])o4)ccc3o2)cc1Br | 54% (active)
30 | Cc1cccc(N2C(=O)NC(=O)/C(=C\c3cccn3-c3ccc(Br)cc3)C2=O)c1 | 27% (inactive)
31 | Cc1sc2nc(SCC(=O)c3ccc(O)c(O)c3)[nH]c(=O)c2c1C | 75% (active)
32 | O=C(O)c1cc(Br)ccc1N=Cc1ccc2c(c1)OCO2 | 8% (inactive)
33 | COc1ccc(OCC(=O)Nc2sc3c(c2C(N)=O)CCCC3)cc1 | 41% (inactive)
34 | CC(C)(C)C1=CC(Cl)=C(C(C)(C)C)C(=O)C1=O | 5% (inactive)
35 | CCOc1ccc(NC(=O)c2c(N)sc(-c3ccccc3)c2C)cc1 | 23% (inactive)
36 | O=c1c2ccccc2c(-c2ccccc2)nn1CCc1ccccc1 | 53% (active)
37 | N#C/C(=C\c1ccccc1OCCOc1ccc([N+](=O)[O-])cc1)C(N)=O | 57% (active)
38 | Brc1ccc(CN2CCN(c3ncccn3)CC2)s1 | 1% (inactive)
39 | COc1cccc(Nc2nnc(-c3cc4cc(OC)ccc4oc3=O)s2)c1 | 43% (inactive)
40 | COC(=O)C1=C(C(=O)OC)SC(=C2C(=S)C(C)(C)N(C(=O)/C=C/c3ccc(OC)c(OC)c3)c3ccc(C)cc32)S1 | 40% (inactive)
41 | Cc1ccc(-n2nc3ccc(NC(=O)c4cccc([N+](=O)[O-])c4)cc3n2)cc1Cl | 43% (inactive)
42 | O=C1C2C3C=CC(CC3)C2C(=O)N1/N=C/c1cccs1 (configuration not stated) | 56% (active)
43 | COC(=O)c1ccc(NC(=O)c2ccc3c(c2)C(=O)N(c2cccc([N+](=O)[O-])c2)C3=O)cc1 | 10% (inactive)
44 | COc1ccc(CNC(=O)C(=O)NCc2ccc(Cl)cc2)cc1 | 15% (inactive)
45 | CCOc1ccc(Cc2c(O)n(-c3ccccc3)c(=S)[nH]c2=O)cc1 | 18% (inactive)
46 | COc1ccc(C(=O)NC(=S)Nc2cc(-c3nc4ccccc4s3)ccc2C)cc1 | 1% (inactive)
47 | CC(=O)Nc1ccc(N2C(=O)/C(=C/c3ccc([N+](=O)[O-])cc3)C=C2c2ccccc2)cc1 | 0% (inactive)
48 | O=C(Cn1c(NCCCO)nc2ccccc21)c1ccc(Br)s1 | 11% (inactive)
49 | O=C1c2ccc(Oc3ccc([N+](=O)[O-])cc3)cc2C(=O)N1c1nc2ccccc2s1 | 11% (inactive)
50 | CCOc1ccc(NC(=O)CN(c2ccc(C)c(Cl)c2)S(C)(=O)=O)cc1 | 3% (inactive)
51 | COc1ccc(C(=O)CSc2nc3sc(C)c(C)c3c(=O)[nH]2)cc1C | 44% (inactive)
52 | Cc1cccc(C(=O)Nc2cccc(C(=O)Nc3ccccc3Cl)c2)c1 | 13% (inactive)

Row | Compound | inhibition
53 | CCc1c(C)sc(NC(=O)C2CCCCC2C(=O)O)c1C#N (configuration not stated) | 75% (active)
54 | Cc1cccc(C2=N/C(=C/c3ccc([N+](=O)[O-])cc3)C(=O)N2c2ccc(O)cc2)c1 | 44% (inactive)
55 | Cc1ccccc1NC1=C(Cl)C(=O)N(c2cccc(C)c2C)C1=O | 9% (inactive)
56 | COc1cccc(NC(=O)c2ccc(C(C)(C)C)cc2)c1 | 11% (inactive)
57 | CCc1c(C)sc(NC(=O)c2ccncc2)c1C(=O)OC | 73% (active)
58 | COc1ccc(/C(C)=N/NC(=O)c2ccncc2)c(OC)c1OC | 5% (inactive)
59 | Cc1ccc(C)n1-c1ccc(Cl)c(C(=O)O)c1 | 53% (active)
60 | Clc1cccc(C=Nc2ccc(-c3ccc(N=Cc4cccc(Cl)c4Cl)cc3)cc2)c1Cl | 17% (inactive)
61 | CCOC(=O)C1=C(c2ccccc2)S/C(=C2/C(=S)C(C)(C)N(C(C)=O)c3ccc(C)cc32)S1 | 24% (inactive)
62 | Clc1ccccc1-c1nc(-c2cccnc2)no1 | 20% (inactive)
63 | COc1ccc2nc(-c3ccccc3)c(-c3ccccc3)nc2c1 | 6% (inactive)
64 | Cc1ccc(-c2cc(C(=O)N/N=C/c3ccc([N+](=O)[O-])cc3)[nH]n2)cc1 | 24% (inactive)
65 | N#C/C(=C\c1ccc(OC(=O)c2ccc(Br)cc2)cc1)C(=O)Nc1cccc(Cl)c1 | 55% (active)
66 | COc1cc(S(=O)(=O)Oc2ccc(OCc3ccccc3)cc2)ccc1Cl | 5% (inactive)
67 | O=C(N/N=C\c1ccc(OC(=O)c2ccc(Br)cc2)cc1)c1ccc(Br)cc1 | 14% (inactive)
68 | COC(=O)c1c(NC(=O)Cc2ccccc2)sc(C)c1C | 24% (inactive)
69 | COc1ccc(/C=N/OCC(=O)N2CCN(C(c3ccccc3)c3ccccc3)CC2)cc1OC | 45% (inactive)
70 | Cc1cc(C)c2oc(-c3cccc(NC(=O)Cc4ccc(Cl)cc4)c3)nc2c1 | 25% (inactive)
71 | Cc1ccc(-n2c(/C=C/c3c(C)n(C)c4ccccc34)nc3ccccc3c2=O)cc1 | 0% (inactive)
72 | O=C1NC(=O)N(c2ccc3c(c2)OCO3)C(=O)/C1=C/c1ccc(-c2cccc([N+](=O)[O-])c2)o1 | 0% (inactive)
73 | Cc1ccc2nc(-c3ccc(NC(=O)/C=C\c4ccccc4)cc3)oc2c1 | 40% (inactive)
74 | CCOc1cc(C(=S)N2CCOCC2)cc(Br)c1O | 13% (inactive)
75 | C=CCN1C(=O)/C(=C\c2ccc(O)c(OCC)c2)C(=O)NC1=S | 11% (inactive)
76 | Oc1ccc(/C=N/n2c(-c3ccccc3)n[nH]c2=S)cc1O | 55% (active)
77 | CCN(CC)c1ccc(/C=N/Nc2nc(-c3cc4cccc(OC)c4oc3=O)cs2)c(O)c1 | 53% (active)
78 | Oc1[nH]c2ccc(Br)cc2c1N=Nc1ccccn1 | 2% (inactive)

Row | Compound | inhibition
79 | Cc1ccc(N=C2NC(=O)/C(=C/c3ccc(-c4cc([N+](=O)[O-])ccc4Cl)o3)S2)cc1Cl | 25% (inactive)
80 | CCc1ccc(-n2nc(C)c3c(C)cc(=O)oc32)cc1 | 7% (inactive)
81 | COc1ccc(C2/C(=C(/O)c3ccccc3)C(=O)C(=O)N2c2ccc(C)cc2)cc1 (configuration not stated) | 7% (inactive)
82 | CCOc1ccc(N(CC(=O)Nc2cccc(C)c2)S(C)(=O)=O)cc1 | 17% (inactive)
83 | O=C(COc1ccc(Cl)cc1Cl)n1cc([N+](=O)[O-])cn1 | 6% (inactive)
84 | CC(NC(=O)CSCc1ccc(Cl)cc1)c1ccccc1 (configuration not stated) | 6% (inactive)
85 | CC(CCC(=O)Nc1ccc(F)cc1)CC(=O)Nc1ccc(F)cc1 (configuration not stated) | 6% (inactive)
86 | Cc1c(NC(=O)COc2ccc(Cl)cc2Cl)cccc1[N+](=O)[O-] | 15% (inactive)
87 | COc1cccc(OCCCN2CCCC2)c1 | 13% (inactive)
88 | CCOC(=O)CCCN1C(=O)S/C(=C\c2ccc(OC)cc2)C1=O | 0% (inactive)
89 | Cc1ccc(-n2c(/C=C3/C(=O)N(C)c4ccc(Br)cc43)nc3ccccc3c2=O)cc1 | 2% (inactive)
90 | Cc1ccccc1COc1ccc(C=C2C(=O)NC(=S)NC2=O)cc1 | 60% (active)
91 | COc1cc([N+](=O)[O-])ccc1NC(=S)NC(=O)c1ccccc1 | 3% (inactive)
92 | COc1ccc(/C=C/C(=O)Oc2ccc3c(c2)C(C)=CC(C)(C)N3)cc1 | 16% (inactive)
93 | Cc1cc(OS(C)(=O)=O)c2c(-c3ccccc3)cc(=O)oc2c1 | 19% (inactive)
94 | CNC(=O)C(=O)NCCN1CCN(S(=O)(=O)c2ccc([N+](=O)[O-])cc2)CC1 | 0% (inactive)
95 | CCOC(=O)C1=C(c2ccccc2)OC(N)=C(C#N)C1c1cccs1 (configuration not stated) | 15% (inactive)
96 | C=CCOc1ccc(-c2nc3sc4c(c3c(=O)[nH]2)CCCC4)cc1OC | 30% (inactive)
97 | COc1cc(C2CC(=O)NC(SCc3ccccc3)=C2C#N)ccc1O (configuration not stated) | 6% (inactive)
98 | CCOC(=O)c1c(NC(=O)c2cc(-c3ccc(OC)cc3)nc3ccccc23)sc2c1CCCCC2 | 5% (inactive)
99 | Cc1ccc(-c2nc3ccccc3[nH]2)cc1NC(=O)c1cc2ccccc2o1 | 8% (inactive)
100 | CCOc1cccc(N2C(=O)/C(=C/c3ccc(I)o3)C(=O)NC2=S)c1 | 39% (inactive)
101 | CCOc1ccc(C(=O)Nc2cccc(S(N)(=O)=O)c2)cc1Br | 4% (inactive)
102 | CCOC(=O)c1ccc(N=Cc2ccc3c(c2)OCO3)cc1 | 4% (inactive)
